Measurements taken from PubChem BioAssay AID2685 (National Center for Advancing Translational Sciences (NCATS), 2010).
About 2,100 (0.66%) of roughly 320,000 compounds were called active. Roughly 53% stayed inconclusive and do not appear here. The call rests on the fitted dose curve; in most records, active means well fitted inhibition curve with a large enough effect in the signal ratio, with a control signal flat (not every such curve was filed as active); inconclusive means small, poorly fitted or top-dose-only effect, or effect the other way, or a change in a side signal; inactive means flat fitted curve, though single readings scatter; the % refers to the signal ratio. The sample as a whole holds a higher share of actives than the screen did.

Test: qHTS Assay for Lipid Storage Modulators in Drosophila S3 Cells;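 on cell number change: cells counted by Cell Tracker Red CMTPX staining in the red channel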
Conditions: BODIPY lipid droplet fluorescence, 18-24 h, cells fed with added oleic acid; cell number change: measured here: cell count max response; series mostly up to 46.1 µM
Outline: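 Drosophila S3 cells loaded with oleic acid (400 uM, as added) and compounds at several concentrations; lipid droplets imaged by 488-nm laser-scanning cytometry, 500–530 nm intensity and object ratio to cell channel. Percent activity normalized to 20 uM Triacsin C.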
Potency means the concentration at half of the fitted maximal effect.

Row | SMILES | Potency | cell number change [%]
1 | CCCN1CCc2c(sc(NC(=O)c3ccc(S(=O)(=O)N4CCN(C(=O)OCC)CC4)cc3)c2C(N)=O)C1 | inactive | -7.97
2 | Cc1cc(NC(=O)COC(=O)CSc2nc3cc(Cl)ccc3n2Cc2ccccc2)no1 | inactive | -15.1
3 | c1ccc(CCCN2CCOCC2)cc1 | inactive | 11.8
4 | CC(C)(C)c1ccc(C(=O)OCC(=O)NC2CC2)cc1 | inactive | –
5 | CN1CCN(CC(=O)c2cc(C(C)(C)C)c(O)c(C(C)(C)C)c2)CC1 | inactive | 15.8
6 | CCOc1ccc(Cl)cc1S(=O)(=O)N1CCCC1 | inactive | 23.3
7 | CCOc1ncccc1C(=O)NCc1ccccc1Cl | inactive | –
8 | Cc1ccc(CS(=O)(=O)c2ncc(Cl)c(C(=O)Nc3ccc(OC(F)F)cc3)n2)cc1 | 1.16 µM (active) | –
9 | COc1cc(C2CC(c3cccs3)=NN2C(=O)CCl)ccc1OC(F)F (stereo not given) | 11.6 µM (active) | 6.96
10 | CCCCn1c(N)c(N(CC)C(=O)c2ccc([N+](=O)[O-])c(C)c2)c(=O)[nH]c1=O | inactive | 6.41
11 | CCOC(=O)Nc1cc2c(C)cc(=O)oc2cc1C | inactive | 12.9
12 | O=C(COc1ccc2c3c(c(=O)oc2c1)CCC3)N1CCN(c2ccccc2)CC1 | inactive | 28.4
13 | COc1cccc(-c2nn(-c3ccc(C)cc3)cc2C(=O)N(C)CC(=O)Nc2cccc(F)c2)c1 | 6.51 µM (active) | -27.2
14 | O=[N+]([O-])c1ccc2nc(C(O)C(O)c3nc4ccc([N+](=O)[O-])cc4[nH]3)[nH]c2c1 (stereo not given) | inactive | 22.3
15 | Cc1cc(=O)[nH]c(N/N=C/c2ccc(Cl)cc2Cl)n1 | inactive | 3.1
16 | COc1ccc(C(C(=O)NC2CCCC2)N(Cc2cccnc2)C(=O)Cc2cccs2)c(OC)c1 (stereo not given) | 7.31 µM (active) | -10.9
17 | CC(C)c1nnc(NC(=O)c2nc(S(=O)(=O)Cc3ccccc3F)ncc2Cl)s1 | 1.64 µM (active) | -17.7
18 | N#Cc1ccccc1S(=O)(=O)N1CCN(S(=O)(=O)c2ccc(Br)c(C(=O)O)c2)CC1 | inactive | –
19 | Oc1ccc(Br)cc1C=Nc1ccc(Cl)cc1 | inactive | -3.17
20 | COc1ccc(C2CC3(CC(C)(C)NC(=S)N3)Oc3cc(O)cc(C)c32)cc1 (stereo not given) | inactive | -1.84
21 | Cc1cc(Cl)c2oc(C(=O)N(C)CC3CCOCC3)c(C)c2c1 | inactive | -6.12
22 | Cc1ccc(-n2c(C)nnc2SCC(=O)N2CCc3ccccc3C2)cc1 | inactive | -10.8
23 | COc1ccc(CCNC(=O)C2CC(c3ccccc3[N+](=O)[O-])=NO2)cc1 (stereo not given) | inactive | 17.6
24 | CC(=O)C1=C(O)C(=O)N(c2ccc(S(N)(=O)=O)cc2)C1c1cccc([N+](=O)[O-])c1 (stereo not given) | inactive | 5.32
25 | O=C(CCOc1ccccc1)N1CCN(S(=O)(=O)c2cccs2)CC1 | inactive | 5.86
26 | OC(COc1ccc(OCC(O)CN2CCCCCC2)cc1)CN1CCCCCC1 (stereo not given) | inactive | -8.16
27 | Cc1ccc(S(=O)(=O)N(CC(=O)O)Cc2ccco2)cc1 | inactive | 0.734
